Assay outcomes from PubChem.
AMA1 RON2 block: qHTS for Inhibitors of AMA1-RON; Towards Development of Antimalarial Drug Lead: Primary Screen | Potency, µM (highest dose often 58.2 µM), inactives show top-dose activity change, negative = inhibition, most hits filed as inhibitors | 360,000 tested, 0.2% active | Plasmodium falciparum AMA1 (3D7) - RON2 peptide interaction | AlphaScreen AMA1-biotinylated RON2 peptide binding | AID 720542, 2013;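 further: 0% = vehicle wells and -100% = peptide control; nearly all actives have a fitted effect of over 45% in size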
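AMA1 (3D7) with his tag at 25 nM final met compounds first, then biotinylated RON2 peptide at 25 nM; detection used donor plus acceptor beads, 10 µg/mL apiece, read by AlphaScreen after 30 min at room temperature.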
Sm TGR block: qHTS Assay for the Inhibitors of Schistosoma Mansoni Peroxiredoxins; purified TGR, DTNB reduction, TNB absorbance 405 nm; Potency, µM (titrated, usually from 114 µM), without a hit: at the highest dose activity change, negative = inhibition, hits mostly inhibitors; Schistosoma mansoni thioredoxin glutathione reductase (TGR), Q962Y6; 360,000 tested, 3% active; further: on the % scale 0 is the no-effect control and ±100 the full control effect; nearly all actives have a fitted effect of over 60% in size
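First, TGR (20 nM dispensed) and NADPH were mixed with compound. Second, a 15 min room-temperature incubation followed. Third, further NADPH and then DTNB were added to start the reaction. Finally, TNB absorbance was monitored kinetically.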
NS1 function inh: qHTS Assay for Inhibitors of Influenza NS1 Protein Function. Potency, µM (doses to about 46.1 µM), without a hit: at the highest dose activity, positive = more growth. 270,000 tested, 0.4% active. AID 2326, 2010; calls by dose curve; further: actives are rising curves; nearly all actives have a fitted effect of over 50% in size
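Growth recovery, yeast-based: influenza A NS1 expressed in S. cerevisiae causes slow growth, and suppressors are detected by OD600. The parent strain without NS1 is used as positive control.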
Pf growth 48h: Primary qHTS for delayed death inhibitors of the malarial parasite plastid, 48 hour incubation; P. falciparum luciferase growth in erythrocytes, 48 h; Potency, µM (highest dose often 28.7 µM), for inactives: top-dose activity change, negative = inhibition, actives largely listed as inhibitors; 310,000 tested, 5.9% active; further: on the % scale 0 is the no-effect control and ±100 the full control effect
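Firefly luciferase activity from engineered P. falciparum reports growth; inhibitors lower the luminescent signal. Cultures contained 2% hematocrit erythrocytes at 0.1% final parasitemia.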
Pf growth 96h: Primary qHTS for delayed death inhibitors of the malarial parasite plastid, 96 hour incubation | 320,000 tested, 6.9% active | Potency, µM (top dose mostly 28.7 µM), inactives show at the top dose activity change, negative = inhibition, most hits filed as inhibitors | P. falciparum luciferase reporter growth, 96 h; further: on the % scale 0 is the no-effect control and ±100 the full control effect
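Luminescence readout: decreased luciferase signal marks inhibited growth of reporter-expressing P. falciparum in infected red cells (2% hematocrit, 0.05% parasitemia final), exposed to compound two generations (96 h, 37 C, 5% CO2).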
Starred values were filed as active, the others as inactive; [ ] = dose if it differs, or a comment. A selection: hits, their analogues and other compounds. The true share with any hit is near 11%. Unless noted, the call rests on the fitted dose curve; in most records, active means well fitted curve in the direction sought with a large enough effect; inconclusive means small, poorly fitted or top-dose-only effect, or another doubt; inactive means no such curve, though single readings can be large; an effect the other way counts as inactive or inconclusive. Potency means the concentration at half of the fitted maximal effect.

Screening NS(=O)(=O)c1ccc2nc(-c3ccccc3)c(-c3ccccc3)nc2c1 returned AMA1 RON2 block 10%, Sm TGR block 5%, NS1 function inh -6%, Pf growth 48h 9% and Pf growth 96h 27%.
`Cc1ccc(/C=C/C(=O)NCc2cccs2)o1` gave AMA1 RON2 block -12%, Sm TGR block 2.8µM*, Pf growth 48h 19% and Pf growth 96h 74%[5.75 µM].
`COc1ccc(Cl)cc1NC(=O)Cn1c(=O)n2nc(-c3ccccc3)nc2c2ccccc21` gave Sm TGR block 0%.
Screening NC(=O)C1CCN(c2nc(C3CC3)nc3c2nnn3Cc2ccccc2)CC1 returned AMA1 RON2 block -4%, Sm TGR block -19%, NS1 function inh 7%, Pf growth 48h 13µM* and Pf growth 96h inconclusive.
Cc1cc(C)cc(NC(=O)C(OC(=O)c2ccc(NC(=O)CC#N)cc2)c2ccccc2)c1 (stereo unspecified) was read as AMA1 RON2 block 10%, Sm TGR block -2%, Pf growth 48h 10µM* and Pf growth 96h 10µM*.
CCN(CC)S(=O)(=O)c1ccc(N2CCOCC2)c(NC(=O)c2cc(=O)[nH]c3ccccc23)c1 was read as AMA1 RON2 block 1%, Sm TGR block 0%, NS1 function inh -15%, Pf growth 48h -19% and Pf growth 96h -22%.
For N#Cc1ccc(C23CC4(C2)[C@H](CN(Cc2ccc(C(F)(F)F)cc2)[C@@H]4c2ccccc2)C3c2ccc(Cl)nc2)cc1 (stereo partly specified) the results were Sm TGR block -34%, NS1 function inh 0%, Pf growth 48h 12µM* and Pf growth 96h 13µM*.
For COc1ccc(CN(Cc2cc3cccc(C)c3n3nnnc23)C(=O)N2CCOCC2)cc1 the results were AMA1 RON2 block 4%, Sm TGR block -16%, NS1 function inh 2%, Pf growth 48h 28% and Pf growth 96h 41%.
Screening CC(C)CC1OC(C)CC2=C1C(=O)OC(C)(C)O2 (stereo unspecified) returned AMA1 RON2 block -9%.
O=C(CCCn1c(=S)[nH]c2ccsc2c1=O)NCCc1ccccc1 was read as AMA1 RON2 block 129%, Sm TGR block -11%, NS1 function inh -6%, Pf growth 48h 6% and Pf growth 96h 15%.
Cc1cccn2c(=O)c3cc(C(=O)NCC4CCCO4)c(=N)n(CCc4ccccc4)c3nc12 (stereo unspecified) was read as AMA1 RON2 block -1%, Sm TGR block 2%, NS1 function inh 9%, Pf growth 48h 4.7µM* and Pf growth 96h inconclusive.
Fc1ccc(-n2cc(CNCCc3ccccn3)c(-c3ccccc3Cl)n2)cc1 was read as AMA1 RON2 block 23%, Sm TGR block -20%, NS1 function inh 7%, Pf growth 48h 8.3µM* and Pf growth 96h 23%.
Screening COC(=O)c1ccc(NC(=O)c2cc(S(=O)(=O)N3CCOCC3)cn2C)cc1 returned Sm TGR block 3%.
For CCOc1ccc(/C=C/c2nc(C#N)c(N(C)C)o2)cc1 the results were Sm TGR block -3%.
Screening CCOC(=O)c1ccc(N2CCN(c3cccc(Cl)c3)CC2)c(NC(=O)Nc2ccc(OC)cc2OC)c1 returned Sm TGR block 3%.
For CCN1CCN(c2ccc(S(=O)(=O)N3CCOCC3)cc2NC(=O)COc2ccc(F)cc2Cl)CC1 the results were AMA1 RON2 block -6%, Sm TGR block -9%, NS1 function inh 7%, Pf growth 48h inconclusive and Pf growth 96h 4.7µM*.
`COCCN1C(=O)C(CC(=O)Nc2ccc(C(=O)O)cc2)SC1=Nc1ccccc1` (stereo unspecified) gave AMA1 RON2 block 1%, Sm TGR block inconclusive, NS1 function inh 0%, Pf growth 48h 9% and Pf growth 96h 68%.
`O=C(Cc1ccc(-n2c(=O)[nH]c3ccccc3c2=O)cc1)N1CCN(c2ccccc2)CC1` gave AMA1 RON2 block -3%, Sm TGR block -7%, NS1 function inh 6%, Pf growth 48h 12µM* and Pf growth 96h 37%.
